In PubChem BioAssay (NCI):
Compounds without any hit were thinned out: in the full panel of roughly 79,000, 15% have a hit. Active and inactive are the calls of the source. Rule as the data show it: active = growth inhibition above about 70%; inactive = the rest.

Columns and labels:
[1] = NCI Yeast Anticancer Drug Screen. Data for the rad52 strain (AID 147);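 also: 0% = growth of vehicle-treated control cultures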; settings: S. cerevisiae rad52 mutant growth inhibition, hits give high values
Outline: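 Measured: yeast growth inhibition. System: strain with a defined DNA damage repair alteration. Reference: vehicle-treated control cultures.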

[2] = NCI Yeast Anticancer Drug Screen. Data for the wt1 strain (AID 149);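 also: 0% = growth of vehicle-treated wt1 cultures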; settings: S. cerevisiae wt1 strain (SPY 50644) growth inhibition, hits give high values
Outline: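 Readout: yeast growth inhibition, normalised to vehicle controls, in the wt1 strain exposed to test compounds.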

[3] = NCI Yeast Anticancer Drug Screen. Data for the rad50EPP+ strain (AID 151);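 also: 0% = growth of vehicle-treated control cultures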; settings: S. cerevisiae rad50 mutant strain, hits give high values
Outline: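 One strain with a rad50 alteration (rad50EPP+) was compound-treated, its growth then compared to that of vehicle controls.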

[4] = NCI Yeast Anticancer Drug Screen. Data for the mgt1 strain (AID 153); settings: S. cerevisiae mgt1 mutant growth inhibition, hits give high values
Outline: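 After exposure of the mgt1 yeast mutant to compound, growth was measured and reported as inhibition compared with vehicle controls.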

[5] = NCI Yeast Anticancer Drug Screen. Data for the rad50 strain (AID 155);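 also: 0% = growth of vehicle-only cultures of the same strain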; settings: S. cerevisiae rad50 strain growth inhibition, hits give high values
Outline: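 Compounds were tested on a yeast strain with an engineered DNA damage repair alteration; the reported value is growth inhibition normalised to vehicle treatment.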

[6] = NCI Yeast Anticancer Drug Screen. Data for the mec2-1 strain (AID 157); settings: S. cerevisiae mec2-1 strain, hits give high values
Outline: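 Test agents were screened against the mec2-1 yeast strain, with defined DNA repair or cell cycle alteration. Growth was scored as inhibition against vehicle-only controls.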

[7] = NCI Yeast Anticancer Drug Screen. Data for the rad14 strain (AID 159);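 also: 0% = growth of vehicle-treated control cultures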; settings: S. cerevisiae rad14 strain growth inhibition, hits give high values
Outline: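 Compound-treated yeast with a defined DNA-repair lesion; growth inhibition normalised to vehicle-treated cultures.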

[8] = NCI Yeast Anticancer Drug Screen. Data for the sgs1 mgt1 strain (AID 161);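 also: 0% = growth of cultures given vehicle only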; settings: S. cerevisiae sgs1 mgt1 strain, hits give high values
Outline: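 Test agents were incubated with a DNA-repair-mutant yeast strain. Growth was then read and compared against vehicle-treated controls.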

[9] = NCI Yeast Anticancer Drug Screen. Data for the CLN2oe strain (AID 163);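 also: 0% = growth of vehicle-only control cultures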; settings: S. cerevisiae CLN2oe strain, hits give high values
Outline: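 Here, growth inhibition in a cell-cycle-altered yeast strain after compound exposure was quantified against vehicle control growth.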

[10] = NCI Yeast Anticancer Drug Screen. Data for the cln2 rad14 strain (AID 165);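 also: 0% = growth equal to vehicle treated cultures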; settings: S. cerevisiae cln2 rad14 strain, hits give high values
Outline: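 Growth of compound-exposed yeast (cln2 rad14 genotype) measured and expressed as inhibition relative to vehicle.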

[11] = NCI Yeast Anticancer Drug Screen. Data for the bub3 strain (AID 167); settings: S. cerevisiae bub3 mutant strain, hits give high values
Outline: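 Growth of a checkpoint-deficient yeast mutant is measured after compound exposure. Values represent inhibition relative to vehicle.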

[12] = NCI Yeast Anticancer Drug Screen. Data for the wt2 strain (AID 169);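 also: 0% = growth of vehicle-treated yeast cultures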; settings: S. cerevisiae wt2 strain growth inhibition, hits give high values
Outline: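 Genetically defined yeast strains from a DNA-repair/cell-cycle panel were used. Compound-exposed yeast growth was measured, and the inhibition was calculated relative to vehicle treatment.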

[13] = NCI Yeast Anticancer Drug Screen. Data for the mlh1 strain (AID 171);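 also: 0% = growth of vehicle-treated control cultures of the same strain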; settings: S. cerevisiae mlh1 strain growth inhibition, hits give high values
Outline: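 Here the genetically defined yeast mutant is grown with each compound, and the extent to which its growth falls below that of vehicle-exposed cells is reported.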

[14] = NCI Yeast Anticancer Drug Screen. Data for the sgs1 strain (AID 173);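 also: 0% = growth of vehicle-only control cultures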; settings: S. cerevisiae sgs1 mutant, hits give high values
Outline: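 Relative growth inhibition, referenced to vehicle, was determined in a yeast strain with a defined alteration affecting DNA damage repair or cell cycle control after compound exposure.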

[15] = NCI Yeast Anticancer Drug Screen. Data for the mlh1 rad18 strain (AID 175); settings: S. cerevisiae mlh1 rad18 strain growth inhibition, hits give high values
Outline: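 In this whole-cell yeast screen, a strain with altered DNA damage repair is challenged with compound, and its growth is measured against matched vehicle-treated controls.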

[16] = NCI Yeast Anticancer Drug Screen. Data for the rad18 strain (AID 177); settings: S. cerevisiae rad18 mutant growth inhibition, hits give high values
Outline: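 Screen uses a yeast strain with a defined lesion in DNA damage repair; compound effect is read as loss of growth compared to untreated vehicle cultures.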

[17] = at 5.0 µM (retest, dose inferred, filed as 0.5)
[18] = at 50.0 µM (retest, dose inferred, filed as 5.0)

Measured: growth inhibition

CCCCCCCCCCCCCC[N+](C)(CC(=O)[O-])Cc1ccccc1 (stereo unspecified)
inactive: [1]; at 1.2 µM 2% | [1]; at 3.7 µM 23% | [2]; at 1.2 µM -1% | [2]; at 3.7 µM 1% | [2]; at 33.0 µM 54% | [3]; at 1.2 µM 5% | [3]; at 3.7 µM 32% | [4]; at 1.2 µM 2% | [4]; at 3.7 µM 26% | [5]; at 1.2 µM 8% | [5]; at 3.7 µM 50% | [5]; [17] 8% | [6]; at 1.2 µM -2% | [6]; at 3.7 µM 3% | [6]; [17] 32% | [7]; at 1.2 µM 10% | [7]; at 3.7 µM 30% | [8]; [17] 13% | [9]; at 1.2 µM 5% | [9]; at 3.7 µM 19% | [10]; [17] 9% | [11]; at 1.2 µM -1% | [11]; at 3.7 µM 10% | [11]; [17] 2% | [12]; at 1.2 µM -6% | [12]; at 3.7 µM 9% | [12]; at 33.0 µM 60% | [13]; at 1.2 µM 2% | [13]; at 3.7 µM 31% | [14]; at 1.2 µM 2% | [14]; at 3.7 µM 30% | [15]; [17] 1% | [16]; at 1.2 µM 3% | [16]; at 3.7 µM 23%
active: [1]; at 11.0 µM 99% | [1]; at 33.0 µM 98% | [1]; at 100.0 µM 99% | [2]; at 11.0 µM 99% | [2]; at 100.0 µM 99% | [3]; at 11.0 µM 99% | [3]; at 33.0 µM 99% | [3]; at 100.0 µM 98% | [4]; at 11.0 µM 100% | [4]; at 33.0 µM 99% | [4]; at 100.0 µM 99% | [5]; at 11.0 µM 99% | [5]; at 33.0 µM 99% | [5]; [18] 99% | [5]; at 50.0 µM 98.8% | [5]; at 100.0 µM 99% | [6]; at 11.0 µM 99% | [6]; at 33.0 µM 99% | [6]; [18] 100% | [6]; at 50.0 µM 99.1% | [6]; at 100.0 µM 99% | [7]; at 11.0 µM 100% | [7]; at 33.0 µM 99% | [7]; at 100.0 µM 99% | [8]; [18] 99% | [8]; at 50.0 µM 98.8% | [9]; at 11.0 µM 99% | [9]; at 33.0 µM 99% | [9]; at 100.0 µM 99% | [10]; [18] 99% | [10]; at 50.0 µM 93.8% | [11]; at 11.0 µM 99% | [11]; at 33.0 µM 99% | [11]; [18] 99% | [11]; at 50.0 µM 98.9% | [11]; at 100.0 µM 98% | [12]; at 11.0 µM 100% | [12]; at 100.0 µM 99% | [13]; at 11.0 µM 99% | [13]; at 33.0 µM 99% | [13]; at 100.0 µM 99% | [14]; at 11.0 µM 99% | [14]; at 33.0 µM 99% | [14]; at 100.0 µM 99% | [15]; [18] 99% | [15]; at 50.0 µM 99.1% | [16]; at 11.0 µM 99% | [16]; at 33.0 µM 99% | [16]; at 100.0 µM 99%

Cc1c(C2=C(Br)C(=O)N(C)C2=O)c(=O)n(C)c(=O)n1C
inactive: [1]; at 1.2 µM 11% | [1]; at 3.7 µM 26% | [1]; at 11.0 µM 51% | [1]; at 33.0 µM 67% | [2]; at 1.2 µM 4% | [2]; at 3.7 µM 13% | [2]; at 11.0 µM 23% | [2]; at 33.0 µM 35% | [3]; at 1.2 µM 0% | [3]; at 3.7 µM -2% | [3]; at 11.0 µM -2% | [3]; at 33.0 µM 1% | [3]; at 100.0 µM 3% | [4]; at 1.2 µM -1% | [4]; at 3.7 µM 0% | [4]; at 11.0 µM 8% | [4]; at 33.0 µM 23% | [5]; at 1.2 µM 6% | [5]; at 3.7 µM 15% | [5]; [17] 10% | [5]; at 11.0 µM 46% | [5]; [18] 55% | [6]; at 1.2 µM 7% | [6]; at 3.7 µM 15% | [6]; [17] -3% | [6]; at 11.0 µM 26% | [6]; at 33.0 µM 45% | [6]; [18] 20% | [6]; at 50.0 µM 56.1% | [7]; at 1.2 µM 5% | [7]; at 3.7 µM 13% | [7]; at 11.0 µM 28% | [7]; at 33.0 µM 47% | [8]; [17] 0% | [8]; [18] 5% | [8]; at 50.0 µM 58.6% | [9]; at 1.2 µM -2% | [9]; at 3.7 µM 0% | [9]; at 11.0 µM 1% | [9]; at 33.0 µM 10% | [9]; at 100.0 µM 44% | [10]; [17] 20% | [10]; [18] -14% | [10]; at 50.0 µM 3.95% | [11]; at 1.2 µM 1% | [11]; at 3.7 µM 4% | [11]; [17] 6% | [11]; at 11.0 µM 18% | [11]; at 33.0 µM 47% | [11]; [18] 57% | [11]; at 50.0 µM 28.1% | [12]; at 1.2 µM 0% | [12]; at 3.7 µM 3% | [12]; at 11.0 µM 11% | [12]; at 33.0 µM 39% | [13]; at 1.2 µM 0% | [13]; at 3.7 µM 3% | [13]; at 11.0 µM 13% | [13]; at 33.0 µM 48% | [14]; at 1.2 µM 2% | [14]; at 3.7 µM 11% | [14]; at 11.0 µM 22% | [14]; at 33.0 µM 60% | [15]; [17] 4%
active: [1]; at 100.0 µM 87% | [2]; at 100.0 µM 73% | [4]; at 100.0 µM 91% | [5]; at 33.0 µM 78% | [5]; at 50.0 µM 81.9% | [5]; at 100.0 µM 91% | [6]; at 100.0 µM 94% | [7]; at 100.0 µM 91% | [11]; at 100.0 µM 91% | [12]; at 100.0 µM 95% | [13]; at 100.0 µM 97% | [14]; at 100.0 µM 94% | [15]; [18] 84% | [15]; at 50.0 µM 91.7%
